Source: PubChem BioAssay (NCATS)
Several values for one entry are separate records, joined by “and”; a condition that tells them apart may be missing. Identical values can stand only once. Results filed as inconclusive are left out. Activity calls are given as the source filed them. Unless noted, calls follow the shape of the full dose curve.

Tests used:
[1] = target: Bile acid receptor (Homo sapiens) (UniProt Q96RI1); test: qHTS assay for small molecule antagonists of farnesoid X receptor signaling (AID 588526); also: % is scaled to controls: 0 for no effect and ±100 for the full control effect
Chain of Bile acid receptor (Homo sapiens) (Q96RI1 whole entry, looked up): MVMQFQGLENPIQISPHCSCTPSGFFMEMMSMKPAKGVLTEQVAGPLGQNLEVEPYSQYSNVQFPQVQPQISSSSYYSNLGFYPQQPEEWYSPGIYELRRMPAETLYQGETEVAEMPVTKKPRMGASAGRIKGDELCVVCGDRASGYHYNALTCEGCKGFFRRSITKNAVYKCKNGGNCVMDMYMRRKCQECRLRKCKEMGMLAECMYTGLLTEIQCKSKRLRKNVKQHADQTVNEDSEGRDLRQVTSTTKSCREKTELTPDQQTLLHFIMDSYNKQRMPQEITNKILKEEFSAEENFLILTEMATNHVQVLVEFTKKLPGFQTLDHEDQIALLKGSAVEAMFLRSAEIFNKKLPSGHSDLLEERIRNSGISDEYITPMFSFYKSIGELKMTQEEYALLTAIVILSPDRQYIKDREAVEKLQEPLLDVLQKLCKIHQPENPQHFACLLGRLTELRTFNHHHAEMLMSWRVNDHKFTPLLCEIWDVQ
How it was run: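 Concentration-response titrations were fitted to the Hill equation for half-maximal inhibition and maximal response, with data normalised to 50 uM chenodeoxycholic acid and DMSO control wells. Cells: FXR-UAS-bla HEK293T, dialyzed FBS.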

[2] = target: Bile acid receptor (Homo sapiens) (UniProt Q96RI1); test: qHTS assay for small molecule agonists of farnesoid X receptor signaling (AID 588527); details: HEK293T FXR-UAS-bla, beta-lactamase ratio, 16 h; activation: stronger effect = higher value;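 also: series mostly up to about 77 µM; 0% = vehicle basal and 100% = reference agonist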
How it was run: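 Agonist-mode beta-lactamase reporter in GeneBLAzer FXR-UAS-bla HEK293T cells, titration up to 92 uM, 16 h exposure at 37 C, CCF4 fluorescence. Response scaled to DMSO (0%) and 100 uM chenodeoxycholic acid (100%), then Hill-fitted for EC50 and efficacy.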

[3] = target: Glucocorticoid receptor (Homo sapiens) (UniProt P04150); test: qHTS assay for small molecule agonists of glucocorticoid receptor signaling (AID 588532; active = well fitted curve in the direction sought with a large enough effect in the signal ratio, with a control signal flat; the % refers to the signal ratio;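 also: 100% = dexamethasone at 0.1 µM and 0% = DMSO only wells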); details: HeLa MMTV-bla, beta-lactamase ratio, agonist, 18 h; activation: stronger effect = higher value, percent of dexamethasone control, DMSO zero
Chain of Glucocorticoid receptor (Homo sapiens) (P04150 whole entry, looked up): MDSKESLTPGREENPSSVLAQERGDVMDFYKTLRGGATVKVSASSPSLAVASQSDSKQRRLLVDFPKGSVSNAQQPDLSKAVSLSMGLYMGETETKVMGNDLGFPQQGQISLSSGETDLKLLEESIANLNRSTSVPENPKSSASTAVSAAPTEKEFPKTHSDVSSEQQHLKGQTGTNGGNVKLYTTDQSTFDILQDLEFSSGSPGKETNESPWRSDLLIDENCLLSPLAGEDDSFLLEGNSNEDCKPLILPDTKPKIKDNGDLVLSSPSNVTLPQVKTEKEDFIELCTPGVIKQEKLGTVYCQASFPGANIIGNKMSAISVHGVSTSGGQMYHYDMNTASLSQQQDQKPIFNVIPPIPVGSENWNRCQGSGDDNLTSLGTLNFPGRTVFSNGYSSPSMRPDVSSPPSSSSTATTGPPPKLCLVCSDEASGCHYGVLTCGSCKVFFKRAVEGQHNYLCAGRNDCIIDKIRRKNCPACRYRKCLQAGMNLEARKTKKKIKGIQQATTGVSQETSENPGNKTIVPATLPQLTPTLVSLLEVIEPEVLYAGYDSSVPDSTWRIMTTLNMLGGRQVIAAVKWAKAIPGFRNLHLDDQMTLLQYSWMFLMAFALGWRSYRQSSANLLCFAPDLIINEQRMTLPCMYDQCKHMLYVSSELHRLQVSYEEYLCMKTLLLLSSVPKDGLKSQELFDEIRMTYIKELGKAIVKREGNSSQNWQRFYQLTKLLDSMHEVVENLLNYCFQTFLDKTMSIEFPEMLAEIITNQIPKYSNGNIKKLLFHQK
How it was run: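 Titration series, up to 92 uM, applied to GRE-bla HeLa cells for 18 h at 37 C. Detection by CCF4 FRET substrate after 2 h at RT.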

[4] = qHTS assay for small molecule antagonists of peroxisome proliferator-activated receptor delta signaling (AID 588535; active = well fitted inhibition curve with a large enough effect in the signal ratio, with a control signal flat, not every such curve was filed as active; the % refers to the signal ratio;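 as to max response: cells co-treated with a PPAR-delta agonist as stimulator during compound exposure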); details: HEK293T PPARd-UAS-bla, beta-lactamase FRET ratio, 18 h; 460 nm channel
How it was run: (§1)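 Compounds tested in titration on PPAR-delta-UAS-bla HEK293T cells grown in charcoal/dextran-stripped serum (2%); beta-lactamase activity read via CCF4 emission at 460 and 530 nm.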

[5] = target: Peroxisome proliferator-activated receptor delta (Homo sapiens) (UniProt Q03181); test: as above
Chain of Peroxisome proliferator-activated receptor delta (Homo sapiens) (Q03181 whole entry, looked up): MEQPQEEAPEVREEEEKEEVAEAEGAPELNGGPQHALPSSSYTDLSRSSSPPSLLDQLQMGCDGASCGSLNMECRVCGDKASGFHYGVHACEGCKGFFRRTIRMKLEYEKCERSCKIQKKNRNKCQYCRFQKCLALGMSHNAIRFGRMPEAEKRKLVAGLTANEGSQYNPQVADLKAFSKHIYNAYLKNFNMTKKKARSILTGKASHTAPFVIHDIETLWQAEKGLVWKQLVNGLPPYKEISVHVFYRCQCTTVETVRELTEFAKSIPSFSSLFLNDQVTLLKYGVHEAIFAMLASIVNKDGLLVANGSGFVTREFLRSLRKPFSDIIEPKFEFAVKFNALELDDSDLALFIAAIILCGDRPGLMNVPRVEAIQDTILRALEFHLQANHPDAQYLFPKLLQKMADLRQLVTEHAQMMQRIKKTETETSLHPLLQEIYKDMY
How it was run: as §1

[6] = target: Vitamin D3 receptor (Homo sapiens) (UniProt P11473); test: qHTS assay for small molecule agonists of vitamin D receptor signaling (AID 588543);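 also: 0% = DMSO basal and 100% = reference agonist control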
Chain of Vitamin D3 receptor (Homo sapiens) (P11473 whole entry, looked up): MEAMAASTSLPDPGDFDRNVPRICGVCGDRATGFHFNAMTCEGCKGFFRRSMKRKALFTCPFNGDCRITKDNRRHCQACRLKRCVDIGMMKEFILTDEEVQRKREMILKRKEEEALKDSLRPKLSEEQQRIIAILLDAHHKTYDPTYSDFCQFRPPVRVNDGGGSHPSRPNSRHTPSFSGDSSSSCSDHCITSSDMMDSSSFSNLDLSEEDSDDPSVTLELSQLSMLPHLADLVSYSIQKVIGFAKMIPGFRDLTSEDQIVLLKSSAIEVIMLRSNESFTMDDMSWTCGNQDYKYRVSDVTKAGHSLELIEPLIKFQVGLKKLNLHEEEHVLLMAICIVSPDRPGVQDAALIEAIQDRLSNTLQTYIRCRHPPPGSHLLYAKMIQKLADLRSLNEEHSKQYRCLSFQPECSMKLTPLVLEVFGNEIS
How it was run: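 GeneBLAzer VDR-UAS-bla HEK293T cells in 2% charcoal-stripped FBS medium were dosed with compound titrations for 16 h at 37 °C; CCF4 β-lactamase readout (405 nm ex, 460/530 nm em). EC50 and efficacy from Hill fits, normalized to 50 nM calcitriol (100%) and DMSO (0%).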

[7] = target: Thyroid hormone receptor beta (Homo sapiens) (UniProt P10828); test: qHTS assay for small molecule antagonists of thyroid hormone receptor beta signaling (AID 588547; active = well fitted inhibition curve with a large enough effect in the signal ratio, with a control signal flat, not every such curve was filed as active; the % refers to the signal ratio;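 also: cells stimulated with 0.4 nM T3 agonist during compound exposure; series mostly up to about 77 µM; % is scaled to controls: 0 for no effect and ±100 for the full control effect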); details: TR-UAS-bla HEK293, beta-lactamase ratio, antagonist mode, 18 h
Chain of Thyroid hormone receptor beta (Homo sapiens) (P10828 whole entry, looked up): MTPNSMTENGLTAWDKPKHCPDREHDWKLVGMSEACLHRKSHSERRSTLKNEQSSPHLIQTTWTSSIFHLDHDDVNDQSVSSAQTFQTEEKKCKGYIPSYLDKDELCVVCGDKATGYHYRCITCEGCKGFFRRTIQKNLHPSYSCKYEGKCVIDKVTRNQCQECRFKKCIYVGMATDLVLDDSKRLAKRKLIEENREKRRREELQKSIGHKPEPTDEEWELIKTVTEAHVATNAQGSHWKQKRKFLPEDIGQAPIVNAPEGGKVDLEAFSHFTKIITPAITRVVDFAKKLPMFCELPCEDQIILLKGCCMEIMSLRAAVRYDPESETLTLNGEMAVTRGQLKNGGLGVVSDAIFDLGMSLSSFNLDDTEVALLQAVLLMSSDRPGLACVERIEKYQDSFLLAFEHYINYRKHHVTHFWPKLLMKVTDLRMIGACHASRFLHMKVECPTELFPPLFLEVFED
How it was run: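 TR-UAS-bla GripTite HEK293 cells in 2% charcoal/dextran FBS medium were preincubated 4 h at 37 C, given compound (0.59 nM to 92 uM) plus 0.4 nM T3 (final) for 18 h, then CCF4 for 2 h at RT; Hill fit gave IC50.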

[8] = qHTS assay for small molecule agonists of the antioxidant response element (ARE) signaling pathway (AID 651741; active = well fitted activation curve with a large enough effect in the signal ratio; the % refers to the signal ratio; also: potency is read from the fitted curve at half-maximal effect; as to activation: % of control where 0% means no effect)
How it was run: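 Beta-lactamase reporter expression driven by the antioxidant response element in HepG2 cells was detected by fluorescence with LiveBLAzer B/G FRET substrate (2 h, room temperature) following 16 h compound treatment at 37 C.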

[9] = qHTS assay for small molecule activators of the nuclear factor-kappa B (NF-kB) signaling pathway (AID 651749; active = well fitted activation curve with a large enough effect in the signal ratio; the % refers to the signal ratio; also: series mostly up to about 77 µM; % of control where 0% means no effect); details: NF-kB-bla ME-180 cells, beta-lactamase FRET ratio, 16 h; activation: stronger effect = higher value
How it was run: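 Beta-lactamase reporter expression, controlled by NF-kB response elements in ME-180 cells, was quantified fluorometrically via FRET disruption; cells at 2,000/well had been incubated with 23 nL test compound for 16 hr.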

[10] = qHTS assay for small molecule activators of the human pregnane X receptor (PXR) signaling pathway (AID 720659; call rule not given here; also: 0% is about no effect)
[11] = target: Androgen receptor (Homo sapiens) (UniProt P10275); test: qHTS assay for small molecule agonists of androgen receptor signaling (AID 588515; active = well fitted curve in the direction sought with a large enough effect in the signal ratio, with a control signal flat; the % refers to the signal ratio; also: % is scaled to controls: 0 for no effect and ±100 for the full control effect); details: AR-UAS-bla HEK293, beta-lactamase ratio, agonist 16 h; stronger effect = higher value
Chain of Androgen receptor (Homo sapiens) (P10275 whole entry, looked up): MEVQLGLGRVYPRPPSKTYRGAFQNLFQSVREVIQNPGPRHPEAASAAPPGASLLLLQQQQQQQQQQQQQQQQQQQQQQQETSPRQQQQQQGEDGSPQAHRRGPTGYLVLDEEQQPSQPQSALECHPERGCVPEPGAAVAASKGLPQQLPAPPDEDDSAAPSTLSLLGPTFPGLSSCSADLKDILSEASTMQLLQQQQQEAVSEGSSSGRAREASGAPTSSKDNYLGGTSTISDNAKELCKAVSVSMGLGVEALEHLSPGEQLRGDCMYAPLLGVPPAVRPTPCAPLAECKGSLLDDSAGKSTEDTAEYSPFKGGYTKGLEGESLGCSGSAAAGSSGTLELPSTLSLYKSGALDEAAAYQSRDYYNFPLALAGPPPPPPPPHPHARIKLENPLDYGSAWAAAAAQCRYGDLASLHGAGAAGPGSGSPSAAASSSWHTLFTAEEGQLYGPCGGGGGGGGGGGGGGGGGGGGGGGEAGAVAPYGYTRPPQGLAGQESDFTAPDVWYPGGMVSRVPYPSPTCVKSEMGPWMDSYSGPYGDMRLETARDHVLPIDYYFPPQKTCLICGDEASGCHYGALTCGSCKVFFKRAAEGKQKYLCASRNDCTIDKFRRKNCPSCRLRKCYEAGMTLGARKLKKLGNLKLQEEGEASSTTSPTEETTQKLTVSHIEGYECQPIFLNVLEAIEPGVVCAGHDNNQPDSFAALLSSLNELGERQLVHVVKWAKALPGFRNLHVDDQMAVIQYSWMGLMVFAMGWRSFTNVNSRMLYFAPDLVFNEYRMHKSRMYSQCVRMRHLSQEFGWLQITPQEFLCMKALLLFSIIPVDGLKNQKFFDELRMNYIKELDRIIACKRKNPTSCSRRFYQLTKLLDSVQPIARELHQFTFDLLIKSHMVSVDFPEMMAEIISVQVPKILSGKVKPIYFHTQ
How it was run: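 Stimulation of an AR-responsive β-lactamase reporter in GripTite HEK293 cells was measured after 16 h compound exposure at 37 °C, via CCF4 fluorescence after 2 h RT. EC50 from Hill fits, normalized to R1881 at 30 nM.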

[12] = target: Androgen receptor (Homo sapiens) (UniProt P10275); test: qHTS assay for small molecule antagonists of androgen receptor signaling (AID 588516; active = well fitted curve in the direction sought with a large enough effect in the signal ratio, with a control signal flat, not every such curve was filed as active; the % refers to the signal ratio; also: % is scaled to controls: 0 for no effect and ±100 for the full control effect)
How it was run: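 AR-UAS-bla-GripTite HEK 293 cells (2000/well, 5 h at 37 C) received compound titrations, then R1881 at 10 nM final; after 16 h at 37 C, CCF4 dye 2 h RT, beta-lactamase fluorescence read; IC50 from Hill fits.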

COC(=O)c1ccccc1CS(=O)(=O)NC(=O)Nc1nc(OC)cc(OC)n1
-1.25%: max response [4]
inactive: Potency [1] | activation [2] -0.439% | activation [3] -0.772% | Potency [5] | outcome [6] | activity change % (negative = inhibition) [7] 15.6% | Potency [8] | activation [9] -0.866% | outcome [10]

CCOC1Oc2ccc(OS(C)(=O)=O)cc2C1(C)C (centres undefined)
inactive: activation [11] -8.07% | Potency [12] | Potency [5] | activation [9] 0.657%
-8.85%: max response [4]

COCc1cnc(C2=NC(C)(C(C)C)C(=O)N2)c(C(=O)O)c1 (centres undefined)
-13.7%: max response [4]
inactive: Potency [12] | Potency [1] | activation [2] -0.497% | Potency [5] | outcome [6] | activity change % (negative = inhibition) [7] -1.58% | outcome [10]

CCOc1nc(NC)nc(NC(=O)NS(=O)(=O)c2ccccc2C(=O)OC)n1
inactive: activation [11] -6.67% | Potency [1] | activation [2] -2.84% | activation [3] 15% | Potency [5] | outcome [6] | activation [9] 1.48%
16.6%: max response [4]

CCC(C)n1c(=O)[nH]c(C)c(Br)c1=O (centres undefined)
inactive: Potency [1] | activation [2] 2.99% | outcome [6] | activation [9] 0.0195% | outcome [10]

CCCCN(CC)C(=O)SCCC
5.34%: max response [4]
inactive: activation [11] 8.69% | Potency [1] | activation [2] 3.83% | Potency [5] | outcome [6] | activity change % (negative = inhibition) [7] 1.78% | outcome [10]

C=CCC1=C(C)[C@@H](OC(=O)[C@@H]2[C@@H](C=C(C)C)C2(C)C)CC1=O
active: Potency [8] 61.1 µM
inactive: Potency [1] | activation [2] 1.33% | outcome [6] | activation [9] -0.0415%

CCC[CH2][Sn]([CH2]CCC)[CH2]CCC
inactive: activation [2] 6.72%

NS(=O)(=O)C(F)(F)C(F)(F)C(F)(F)C(F)(F)C(F)(F)C(F)(F)C(F)(F)C(F)(F)F
101%: max response [4]
active: Potency [8] 68.6 µM
inactive: Potency [1] | activation [2] 4.62% | activation [3] -2.51% | Potency [5] | activation [9] 3.4%

C=CC1(C)OC(=O)N(c2cc(Cl)cc(Cl)c2)C1=O (centres undefined)
-9.9%: max response [4]
inactive: Potency [1] | activation [2] -2.77% | activation [3] -11.4% | Potency [5] | outcome [6] | activation [9] -0.261%

COC(=O)c1ccccc1S(=O)(=O)NC(=O)N(C)c1nc(C)nc(OC)n1
inactive: Potency [1] | activation [2] 1.44% | Potency [5] | activity change % (negative = inhibition) [7] 9.61% | Potency [8] | activation [9] -0.341% | outcome [10]
-42.2%: max response [4]

Clc1ccc([C@]2(Cn3cncn3)C[C@@H](Br)CO2)c(Cl)c1
inactive: Potency [1] | activation [2] -2.66% and -2.04% | activation [3] 7.46% and -5.85% | outcome [6] | activity change % (negative = inhibition) [7] -4.77% and -5.66% | activation [9] -2.1% and -2.03%

COP(=O)(OC)Oc1ccc([N+](=O)[O-])cc1
inactive: activation [2] 5.22% | Potency [8] | outcome [10]

COc1ccc(O)c(C(C)(C)C)c1
inactive: Potency [1] | activation [2] -2.62% | activation [3] -14% | outcome [6]

CCCCC(CC)COC(=O)Cl (centres undefined)
inactive: Potency [1] | activation [2] 1.19% | outcome [6] | activity change % (negative = inhibition) [7] -1.19% | Potency [8] | activation [9] -0.442% | outcome [10]

Cc1c(F)c(F)c(COC(=O)C2C(/C=C(\Cl)C(F)(F)F)C2(C)C)c(F)c1F (centres undefined)
inactive: Potency [1] | activation [2] 0.0589% | activation [3] 9.43% | Potency [5] | outcome [6] | activity change % (negative = inhibition) [7] 16.3%
-17%: max response [4]

Clc1ccc(C(Cl)(Cl)Cl)cc1
inactive: Potency [1] | activation [2] -1.93% | activation [3] 0.824% | activity change % (negative = inhibition) [7] -0.364% | outcome [10]

CCOP(=O)(NC(C)C)Oc1ccc(S(C)=O)c(C)c1 (centres undefined)
-19.9%: max response [4]
inactive: Potency [12] | Potency [1] | activation [2] -0.691% | activation [3] -7.67% | Potency [5] | activity change % (negative = inhibition) [7] 7.26% | Potency [8] | activation [9] 0.567% | outcome [10]

CCOP(OCC)OCC
inactive: Potency [1] | activity change % (negative = inhibition) [7] 9.21% | activation [9] -0.0576% | outcome [10]

C/C(=N\NC(=O)Nc1cc(F)cc(F)c1)c1ncccc1C(=O)O
inactive: Potency [1] | activation [2] -2.37% and 0.898% | outcome [6] | activity change % (negative = inhibition) [7] -6.39% | Potency [8] | activation [9] 0.367% and -2.66%

Clc1ccc([C@]2(Cn3cncn3)C[C@H](Br)CO2)c(Cl)c1
7.61% and -41.8%: max response [4]
inactive: Potency [1] | activation [2] 0.21% and -0.946% | activation [3] -7.37% and -0.86% | Potency [5] | outcome [6] | activity change % (negative = inhibition) [7] 0.44% | Potency [8] | activation [9] -1.6% and -1.96%

COCC(=O)N(c1c(C)cccc1C)[C@H](C)C(=O)OC
inactive: Potency [1] | activation [2] 0.109% | outcome [6] | Potency [8]

CC(Oc1cc(Cl)c(Cl)cc1Cl)C(=O)O (centres undefined)
inactive: Potency [1] | activation [2] -3.32% | activation [3] -0.156% | Potency [5] | outcome [6] | outcome [10]
52.3%: max response [4]
